SMILES strings stand for the structures. The panel holds about 83,000 compounds, 20% with a hit somewhere; the sample as a whole holds those more often.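 Single-concentration screen, 48 h exposure, 96-well plates. Endpoint: percent growth. Below 10 = active.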 Values without a mark were called inactive. The source made the active and inactive calls.

In one experiment the test system is SNB-75 CNS. As to the kind of experiment: NCI-60 one-dose screen, 48 h (100 = growth as untreated, 0 = no growth, -100 = all killed). The note with it: 10 µM unless noted.
As to `Cn1ccnc1C(=O)/C=C/c1ccc(NC(=O)c2ccc(F)cc2)cc1`, the growth was 46.9%. As to `Nc1nc(-c2cccc([N+](=O)[O-])c2)c(N=Nc2ccccc2)s1`, the growth is 63.2%. Regarding `Cc1ccc(N2C(=O)/C(=C/C=C/c3ccco3)SC2=S)cc1`, the growth is 98.1%.

As for `COc1cc(OC)c(S(N)(=O)=O)cc1C(=O)/C=C/c1ccc(C)cc1`, the growth was 1.82% (active).

For `CN1CCC(n2cc(Nc3ncc4c(=O)n(-c5c(Cl)cccc5Cl)cc(Br)c4n3)cn2)CC1`, the growth was 17.1%.

For the compound `C#CC(=O)N(c1ccc(OC)cc1OC)C(C(=O)NCC(=O)OCC)c1cccs1` (centres undefined), the growth is -71% (active).

For `COc1ccc(/C=C(/C)c2ccc3ccc(OC)cc3[o+]2)c(O)c1`, the growth is 85.6%. With `Cc1ccc(-c2cc3nc(C(Cl)Cl)nc(C)n3n2)cc1`, the growth is 129%. Consider `Cc1ccc(-c2nnc(SCc3ccc(O)c4ncccc34)n2-c2ccccc2)cc1`, for which the growth is -5.25% (active). Still for that read-out and setting: with `CCOc1ccccc1NC1=C(Cl)C(=O)c2nc(C)ccc2C1=O` the figure was 101%.

A further experiment has as its system SNB-19 CNS. The experiment is described as above. The note with it: 10 µM unless noted.
Take `Oc1cccc2ccc(-c3nnc(SCc4ccc(O)c5ncccc45)o3)nc12`: the growth was 12.9%. Take `COC(=O)c1[nH]nc2c1C1(C(=O)N(C)c3ccccc31)C(C#N)=C(N)O2` (centres undefined): the growth is 101%. On to `Cc1ccc2sc3c(c2c1)OC(N)=C(C#N)C3c1ccc(Cl)cc1` (centres undefined), for which the growth was 89.9%.

On to `CC1=NC2=NN3C(=NN2C(c2ccccc2)=C1)N=NC(c1ccc(Br)cc1)=C3c1ccc(Br)cc1`, for which the growth was 98.1%. Regarding `Cn1ccnc1C(=O)/C=C/c1ccc(NC(=O)c2c(F)c(F)c(F)c(F)c2F)cc1`, the growth was 98.3%.

Consider `COc1ccc(/C=C/C(=O)c2cc(S(N)(=O)=O)c(OC)cc2OC)cc1`, for which the growth was 81%. As to `N#Cc1cccc(CN2CCC3=C(C2)C(=O)N(Cc2ccc(Cl)cc2)C2=NCCCN23)c1`, the growth was 21.8%.

Take `Cc1nn(-c2ccccc2)c2ncnc(N/N=C/c3ccccc3O)c12`: the growth was 17.5%. For the compound `COc1ccc(CCN2C(=O)CSC2=S)cc1`, the growth was 96.6%. Still for that read-out and setting: with `CC(=O)N1C(=S)NC(=O)C1CC(C)C` (centres undefined) the figure was 102%. Same read-out and setting: for `Cc1ccc2sc3c(c2c1)OC(N)=C(C#N)C3c1cccc(F)c1` (centres undefined) the value was 35%; for `COc1cc(-c2nc(SC(C)C)n(C(C)C)c(=O)c2C#N)ccc1OCc1ccccc1`, 83.8%. As for `C/C(=N\O)[C@H]1C[C@]23CC[C@]4(C)[C@H](CC[C@@H]5[C@@]6(C)CC/C(=N/O)C(C)(C)[C@@H]6CC[C@]54C)[C@H]2[C@H](C)C1(C)OC3`, the growth is 97.7%. In the case of `NS(=O)(=O)c1ccc(-n2cc(-c3cccc(NC(=O)c4ccc(N5CCOCC5)c(C(F)(F)F)c4)c3)nn2)cc1`, the growth is 62.9%.

For `O=C1/C(=C/C=C/c2ccco2)SC(=S)N1c1ccccc1`, the growth was 86.3%. With `COc1cc(OC)c(S(N)(=O)=O)cc1C(C)=O`, the growth is 101%. As for `CNC(=O)c1cc(Oc2ccc3nc(NC(=O)c4cc(N5CCOCC5)cc(C(F)(F)F)c4)sc3c2)ccn1`, the growth was 92.9%. As for `CCCCCc1ccc(S(=O)(=O)Nc2cccc(-c3csc(NC(=O)CCCCCN4CCN(CCO)CC4)n3)c2)cc1`, the growth was 85.9%.

Turning to `CNC(=O)c1cc(Oc2ccc3nc(NC(=O)c4cccc(OC(F)(F)F)c4)sc3c2)ccn1`, the growth is 81.3%. Consider `Cc1cc(C)c(N2C(=O)CC(Nc3ccc(Cl)cc3Cl)C2=O)c(C)c1` (centres undefined), for which the growth is 98.5%. Consider `Cc1ccc(C(=O)NN2C(=O)/C(=C/C=C/c3ccco3)SC2=S)cc1`, for which the growth was 94.9%. Regarding `CC/C(=C/c1c(O)cccc1OC)c1ccc2c(OC)cccc2[o+]1`, the growth is 99.4%. Take `Cc1ccc2c(c1)C(=O)/C(=C/c1cccc(F)c1)S2`: the growth was 96.9%.

On to `COc1cc(/C=C2\C(=O)Nc3ccccc32)ccc1OCc1ccc(F)cc1`, for which the growth was 99.3%. Turning to `N/C(=N\C(N)=N\c1nc2ccccc2s1)c1ccc(C(F)(F)F)cc1`, the growth was 90.3%. On to `CN(C)CCNC(=O)c1ccc(-c2nc3ccc4[nH]ncc4c3c3c2COCC3)cc1`, for which the growth is 6.94% (active).

Regarding `O=C(Nc1ccc(N=Cc2c(O)[nH]c3ccccc23)cc1)Nc1nccs1`, the growth is 31%.

Turning to `O=C(Nc1nonc1-c1ccccc1)c1ccc(C(F)(F)F)cc1`, the growth is 62%. For `COc1cccc(C(=O)Nc2cccc(C#Cc3cccc4[nH]nc(N)c34)c2)c1`, the growth is 98.5%.

As for `Cn1ccnc1C(=O)/C=C/c1ccc(NC(=O)c2ccc(F)cc2)cc1`, the growth is 28.1%. Turning to `Nc1nc(-c2cccc([N+](=O)[O-])c2)c(N=Nc2ccccc2)s1`, the growth was 81.2%.

As to `Cc1ccc(N2C(=O)/C(=C/C=C/c3ccco3)SC2=S)cc1`, the growth was 92.4%. The same measure, in the same setting: with `COc1cc(OC)c(S(N)(=O)=O)cc1C(=O)/C=C/c1ccc(C)cc1` the figure was 33.3%; with `CN1CCC(n2cc(Nc3ncc4c(=O)n(-c5c(Cl)cccc5Cl)cc(Br)c4n3)cn2)CC1`, 41.7%. On the same count and under the same terms, with `C#CC(=O)N(c1ccc(OC)cc1OC)C(C(=O)NCC(=O)OCC)c1cccs1` (centres undefined) the figure was 77.1%; with `COc1ccc(/C=C(/C)c2ccc3ccc(OC)cc3[o+]2)c(O)c1`, 82.4%; with `Cc1ccc(-c2cc3nc(C(Cl)Cl)nc(C)n3n2)cc1`, 104%. Still for that read-out and setting: for `Cc1ccc(-c2nnc(SCc3ccc(O)c4ncccc34)n2-c2ccccc2)cc1` the value was 9.09% (active); for `CCOc1ccccc1NC1=C(Cl)C(=O)c2nc(C)ccc2C1=O`, 46.5%.
